# Results taken from ChEMBL document CHEMBL4808148, “HDAC6 screening dataset using tau-based substrate in an enzymatic assay yields selective inhibitors and activators” (2021).
# Among all 5,600 compounds or so, about 390 (7%) showed an effect of 50% or more. Shown is part of a subset that was picked to be rich in strong results.
# Assays:
# [1] = target: T1, Protein deacetylase HDAC6 (Homo sapiens) (UniProt Q9UBN7); conditions: at 10 µM
# T1 sequence (whole entry): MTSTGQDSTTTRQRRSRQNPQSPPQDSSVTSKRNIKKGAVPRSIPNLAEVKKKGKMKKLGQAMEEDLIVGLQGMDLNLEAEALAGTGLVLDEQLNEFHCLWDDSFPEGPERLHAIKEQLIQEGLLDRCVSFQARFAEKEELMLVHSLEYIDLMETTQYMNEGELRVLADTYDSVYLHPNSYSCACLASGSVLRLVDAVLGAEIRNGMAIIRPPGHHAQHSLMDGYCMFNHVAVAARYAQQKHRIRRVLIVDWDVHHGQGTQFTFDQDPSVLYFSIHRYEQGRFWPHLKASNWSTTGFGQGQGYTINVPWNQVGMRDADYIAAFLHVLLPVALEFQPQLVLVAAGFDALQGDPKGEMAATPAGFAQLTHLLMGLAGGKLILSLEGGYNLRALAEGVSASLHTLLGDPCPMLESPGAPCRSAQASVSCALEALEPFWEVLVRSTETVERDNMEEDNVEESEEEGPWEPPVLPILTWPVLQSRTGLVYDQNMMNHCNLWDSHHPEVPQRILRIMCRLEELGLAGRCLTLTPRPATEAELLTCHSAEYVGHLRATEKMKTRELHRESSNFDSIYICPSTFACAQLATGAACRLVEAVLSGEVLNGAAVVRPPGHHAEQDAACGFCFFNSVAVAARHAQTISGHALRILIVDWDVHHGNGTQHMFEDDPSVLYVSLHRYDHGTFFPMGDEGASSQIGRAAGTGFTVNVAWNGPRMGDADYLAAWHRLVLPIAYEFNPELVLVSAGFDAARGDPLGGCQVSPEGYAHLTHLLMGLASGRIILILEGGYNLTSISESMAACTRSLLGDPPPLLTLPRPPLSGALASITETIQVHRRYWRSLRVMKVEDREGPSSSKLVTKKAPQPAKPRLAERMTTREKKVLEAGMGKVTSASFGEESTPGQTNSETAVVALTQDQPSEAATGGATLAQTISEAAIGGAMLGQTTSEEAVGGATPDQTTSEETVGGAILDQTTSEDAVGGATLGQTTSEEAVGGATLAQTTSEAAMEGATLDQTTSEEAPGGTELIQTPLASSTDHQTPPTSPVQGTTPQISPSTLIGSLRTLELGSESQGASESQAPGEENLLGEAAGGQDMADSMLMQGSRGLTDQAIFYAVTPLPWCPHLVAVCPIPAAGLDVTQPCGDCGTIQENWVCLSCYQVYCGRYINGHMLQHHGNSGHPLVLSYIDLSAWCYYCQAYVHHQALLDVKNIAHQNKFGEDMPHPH
# [2] = target: Protein deacetylase HDAC6 (Homo sapiens) (UniProt Q9UBN7); conditions: at 10 µM; remark: listed apart in the source
Compound,inhibition [1],inhibition [2]
O=C(OCC(COC(=O)c1cccnc1)(COC(=O)c1cccnc1)COC(=O)c1cccnc1)c1cccnc1,7.98%,–
NC(=O)NCCN1CCN(c2cccc(C(F)(F)F)c2)CC1,22%,–
CC(C)(C)c1ccc(C(=O)Nc2cn3cc(-n4ccnc4)ccc3n2)cc1,101%,–
CCOCOC[C@H](C[C@H](C)C(=O)NO)NC(=O)c1ccc(Oc2ccccc2)cc1,25.9%,–
O=C(Nc1ccc(Br)cc1)c1cc(Br)cc(Br)c1O,100%,–
Cc1ccc(NCCCc2ccccc2)c(N)c1,78.2%,–
c1ccc(OCc2ccc(CCCN3CCOCC3)cc2)cc1,45%,–
OCCN1CCN(CCCN2c3ccccc3Sc3ccc(C(F)(F)F)cc32)CC1,86.6%,–
CCC1=C[C@@H]2CN3CCc4c([nH]c5ccccc45)[C@@](C(=O)OC)(C2)[C@@H]13,2.61%,–
CC1(N2CCC(n3c([C@H]4CCCNC4)nc4ccccc43)CC2)CCCCCCC1,-2.41%,–
O[AsH]O[AsH]O (centres undefined),-5.16%,–
Cc1c(N)cccc1Cn1ccc(OCCc2cccs2)cc1=O,-7.53%,–
CNC1CC(c2ccc(Cl)c(Cl)c2)c2ccccc21 (centres undefined),30.3%,–
NC(=O)c1cccc(-c2cccc(OC(=O)NC3CCCCC3)c2)c1,95.1%,–
O=C1c2ccccc2C(=O)c2ccccc21,44.4%,–
N#CCC(=O)c1ccccc1,19.1%,–
Cc1ncc(C[n+]2csc(CCOP(=O)(O)OP(=O)(O)O)c2C)c(N)n1,37.8%,–
COc1ccc2nc3ccc(Cl)cc3c(SCCCN)c2c1,31.8%,–
CCn1cnc(C(=O)NC)c1C(=O)NC,-8.83%,–
Nc1nccc(Oc2ccc(NC(=O)c3cn(COP(=O)(O)O)cc(-c4ccc(F)cc4)c3=O)cc2F)c1Cl,21.9%,–
COc1ccc(C(=O)Nc2c(Cl)cncc2Cl)cc1OC1CCCC1,8.11%,–
NC(=O)OCCCc1ccccc1,15.1%,–
CN1CCC(c2c[nH]c3ccc(O)cc23)CC1,5.85%,–
COC(=O)c1cc2c(C(F)(F)F)cc(-c3ccccc3)cc2n1O,16.7%,–
"NYSTATIN, CHEMBL5465559",–,30.5%

Compound,inhibition [1],inhibition [2]
CC(C)(C)c1ccc(-c2nc3ccccc3[nH]2)cc1,105%,–
C=C1/C(=C\C=C2/CCC[C@]3(C)[C@@H]([C@H](C)/C=C/[C@H](C)C(C)(C)O)CC[C@@H]23)C[C@@H](O)C[C@@H]1O,-3.96%,–
COc1cc(OC)c(/C=C/S(=O)(=O)Cc2ccc(OC)c(OP(=O)(O)O)c2)c(OC)c1,6.33%,–
"MONOCTANOIN, CHEMBL6066833",–,-5.59%
O=C(O)c1ccccc1Nc1cccc(C(F)(F)F)c1,30.6%,–
c1ccc(C2(c3ccccc3)CC2=C2NCCN2)cc1,17%,–
CN1CCN(c2ccc3[nH]c(-c4ccc5[nH]c(-c6ccc(O)cc6)nc5c4)nc3c2)CC1,64%,–
O=C(O)C1CCC(c2cc3cccnc3c(-c3cccc(F)c3)n2)CC1 (centres undefined),-5.88%,–
CN(C)CCOc1ccc(/C(=C(/CCCl)c2ccccc2)c2ccccc2)cc1,33.5%,–
Cc1[nH]c(/C=C2\C(=O)Nc3cc(-c4ccccc4)ccc32)c(C)c1CCC(=O)O,95.2%,–
Cc1cc(Nc2ncnc3ccc(NC4=NC(C)(C)CO4)cc23)ccc1Oc1ccn2ncnc2c1,-3.24%,–
NC(=O)c1ncn([C@@H]2O[C@H](CO)[C@@H](O)[C@H]2O)n1,-7.83%,–
Cc1ccc(NC(=O)CCCCCC(=O)Nc2ccccc2N)cc1,-2.93%,–
CC(C(=O)O)c1ccc2c(c1)Cc1ccccc1-2 (centres undefined),63.7%,–
NC(=O)c1nc(Nc2ccccc2)sc1NC(=O)C1CCCCC1,11.1%,–
Nc1c(CC(=O)O)cccc1C(=O)c1ccccc1,0.48%,–
COC(=O)N[C@@H](C)CNc1nccc(-c2cn(C(C)C)nc2-c2cc(Cl)cc(NS(C)(=O)=O)c2F)n1,-2.53%,–
O=C(NCC1CCOCC1)c1cnc(Nc2ccc(Cl)cc2Cl)nc1C(F)(F)F,-5.57%,–
CC(C)c1cnn2c(NCc3ccccc3)cc(NCCCCCCN)nc12,61.1%,–
O=C(Nc1cccc(C(F)(F)F)c1)Nc1ccc(Br)cc1-c1nnn[nH]1,-9.24%,–
Nc1ccn([C@H]2CO[C@@H](CO)S2)c(=O)n1,9.97%,–
CN1CC[C@@]2(C)c3cc(O)ccc3N(C)[C@H]12,6.94%,–
Nc1nc(OCc2ccccc2)c2nc[nH]c2n1,68.9%,–
CCn1c(O)nnc1-c1ccc(Cl)cc1,4.14%,–
